# From ChEMBL document CHEMBL3988442, “University of Dundee, Small-Polar-MMV Screening Library” (2021)
# In all, about 48,000 compounds went through this assay and about 13,000 (27%) showed an effect of 50% or more. The list shows a part of the results.
# Test system: Wolbachia pipientis
# Test: Anti-Wolbachia Cell-Based Screen
# Type: functional
# Parameters: scale not given: in the data most compounds retested in dose-response had high values
# Details: 5 µM
row,Structure (SMILES),Percent Effect
1,Cc1ccc(C(=O)N2Cc3ccccc3C2)cc1N1CCNC1=O,-8.111%
2,CC(C)NCc1nc(-c2ccc3c(c2)OCO3)c[nH]1.Cl.Cl,8.786%
3,CN(C)S(=O)(=O)N1CCCC(c2cccc(Cc3ccccc3F)n2)C1 (stereo not drawn),93.31%
4,Cc1csc(N2CCN(Cc3ccccn3)CC2)n1,105.9%
5,CC(=O)N(C)CC(=O)NCC1(c2c(F)cccc2F)CCCC1,20.23%
6,Cc1[nH]c2ccccc2c1CCNc1ncnc2c1CCNCC2,-9.659%
7,NC(=O)c1ccccc1-n1cc(-c2cccc(C(=O)O)c2)cn1,8.053%
8,N#Cc1c(C2CC2)cc(-c2ccc(O)cc2)nc1N,-0.3878%
9,CN1CCC(NC(=O)Nc2ccc(Br)c(F)c2)C1=O (stereo not drawn),3.385%
10,CCN1CCN(C2CCN(Cc3c(C)noc3C)CC2)C1=O,-0.1089%
11,O=C(O)C(F)(F)F.O=C(O)C(F)(F)F.c1ccc(OCC2CC3(CCN(c4ncccn4)CC3)CO2)nc1 (stereo not drawn),3.683%
12,O=C1NCCCCC1NC(=O)C1(c2ccc3c(c2)OCCO3)CCCC1 (stereo not drawn),-1.756%
13,CS(=O)(=O)NCc1cc(-c2cc(F)cc(F)c2)nc(N2CCCC2)n1,85.03%
14,CN(C)CCO[C@@H]1CC[C@H]2[C@H]1OCCN2C(=O)c1ccnnc1.O=C(O)C(F)(F)F,98%
15,O=C(N[C@@H]1CC[C@@H](n2ccnc2)[C@@H]1O)c1cc2c(s1)CCC2,100.6%
16,COc1cccc(C(CO)NC(=O)NC(C)C)c1 (stereo not drawn),-12.05%
17,FC(F)Oc1ccccc1CN1CCCC(c2nccn2CC2CC2)C1 (stereo not drawn),-15.63%
18,O=C(c1ccc(Cl)cc1)N1CCn2c(nn(-c3ccc(Cl)cc3)c2=O)C1,107.9%
19,Cc1cc(CC(=O)NCc2ccnc(OCC(F)(F)F)c2)no1,-12.47%
20,O=C(c1nc(COc2ccc3c(c2)OCO3)no1)N1CCCC1,8.865%
21,Cc1cc2n(n1)CC(CNC1CCN(C(=O)c3ccco3)CC1)CN2 (stereo not drawn),7.634%
22,COCc1nc(CN2CCC3(CCCO3)CCC2=O)no1 (stereo not drawn),-11.19%
23,O=C(NCCC1=CCCCC1)c1ccc(-n2cccc2)nc1,122.4%
24,COc1ccc(CN2CC[C@H]3CO[C@H](CNC(=O)N(C)C)[C@H]3C2)cc1.O=C(O)C(F)(F)F,-1.403%
25,CCc1cc(NC(=O)N2CCC(Oc3cccnc3)C2)n(C)n1 (stereo not drawn),-19.7%

row,Structure (SMILES),Percent Effect
1,O=C(CCc1ccco1)NS(=O)(=O)Cc1ccon1,-7.253%
2,CC(C)c1cnc(N2C[C@H](CO)C[C@H](CN3CCOCC3)C2)nc1,-10.14%
3,C[S+]([O-])c1nncn1CC(=O)c1cccc(C(F)(F)F)c1 (stereo not drawn),-15.18%
4,CCCc1cc(C(=O)N2C[C@H]3CCC[C@@]3(CO)C2)[nH]n1,14.56%
5,COc1nc2c(cc1C(=O)N(C)Cc1[nH]nc3c1CCC3)CCC2,7.806%
6,O=C(NCCOc1ccccc1)C1NCCc2[nH]cnc21 (stereo not drawn),9.443%
7,CC(CNC(=O)c1ccc(=O)[nH]n1)N1CCc2ccccc21 (stereo not drawn),114.6%
8,CN1CCc2nnc(C3CCCN3S(=O)(=O)c3ccc(F)cc3)n2CC1 (stereo not drawn),101.3%
9,CC(=O)N[C@@H]1CN(C2CCN(c3cccc(C)c3C)CC2)C[C@H]1C(C)C,-7.453%
10,CCN1CCC(CC(=O)NCCc2nc(C)c(Cl)s2)CC1,-2.005%
11,CNC(=O)[C@@H](CC(C)C)N1CCC[C@H]1C(=O)N(C)Cc1ccccc1.Cl,3.832%
12,Cn1nnc2c1CCN(C(C(=O)N1CCCCC1)c1ccccc1)C2 (stereo not drawn),4.107%
13,Cc1csc(CN2CC[C@H]3C[C@H](c4nnc(C)[nH]4)O[C@@H]3C2)n1,1.224%
14,CCc1cc(N2CCC(NC3CCOCC3)CC2)nc(N(C)C)n1,-0.7364%
15,CC(=O)N(C)CC(=O)Nc1cccc(N2CCN(CC3CC3)CC2)c1,-2.755%
16,Cl.Cn1ccnc1N1CCN(C(=O)Cc2ccccc2)CC1,103.6%
17,CCOCCN1CCN(CC(=O)N2CCCC2)CC1CC (stereo not drawn),98.08%
18,O=C(C1CC1)N1C[C@@H](F)[C@@H](OCc2nc3ccccc3o2)C1,-16.99%
19,Cc1ccc(CN2CCc3[nH]nc(C(=O)N(C)C)c3C2)s1.O=C(O)C(F)(F)F.O=C(O)C(F)(F)F,-17.1%
20,Cc1csc(C2CCCCN2C(=O)CCCn2cccn2)n1 (stereo not drawn),-9.362%
21,CCNc1ncc(C(=O)N(C)Cc2nc3cc(Cl)ccc3[nH]2)cn1,4.323%
22,CCc1cc(C(=O)N[C@H]2CN(CCS(C)(=O)=O)C[C@@H]2C2CC2)[nH]n1,-10.24%
23,Cn1cc(CN2CCC(F)(F)C3(CCN(c4cccnc4)C3)C2)cn1.O=C(O)C(F)(F)F.O=C(O)C(F)(F)F (stereo not drawn),116.7%
24,NC1CCN(C(=O)c2cnc(Cc3c(Cl)cccc3Cl)nc2O)C1 (stereo not drawn),-9.17%
25,CS(=O)(=O)NCC(=O)NCc1cccnc1-n1cnc2ccccc21,9.043%

row,Structure (SMILES),Percent Effect
1,Cc1n[nH]c2ncc(CNC3CCN(Cc4ccccn4)CC3)cc12.Cl,0.2679%
2,Cc1cccc(CN2CCc3c(CNC(=O)CC#N)nn(C)c3C2)n1.O=C(O)C(F)(F)F,-9.631%
3,CCn1ncc2c1CCCC2NCc1csc(COC)n1 (stereo not drawn),6.958%
4,CCC(CO)N(Cc1ccccn1)C(=O)c1ccc(C)c(Cl)c1 (stereo not drawn),-8.3%
5,Cc1cc(C)c(C#N)c(N2CCC3(CCCN(CCO)C3=O)C2)n1 (stereo not drawn),111.5%
6,c1cn(CC2CC2)c(C2CCN(CCC3CCOC3)CC2)n1 (stereo not drawn),-2.095%
7,O=C(c1ccsc1)N1CCc2c(CNc3ncccn3)n[nH]c2C1,-3.042%
8,O=C(O)c1ccccc1-c1ccc(CN2CCC(CO)CC2)cn1,112.1%
9,CCOc1cc(Cl)ccc1CNC(=O)N1CCCC(CO)C1 (stereo not drawn),-9.935%
10,Cc1cccc(CN2C(=O)CCC23CCN(C(=O)NC(C)C)CC3)n1.O=C(O)C(F)(F)F,107.8%
11,O=C(CN1CCc2c(ncn2C2CC2)C1)NC1CC1,-2.463%
12,Cc1ccc(F)cc1NC(=O)C1CCCN1C(=O)C(C)C (stereo not drawn),-3.665%
13,CCc1ncnc2c1CCN(Cc1ccc3c(c1)OCO3)CC2.O=C(O)C(F)(F)F,106.3%
14,Cn1cccc1-c1cc(C(=O)N2CCCC2C(F)(F)F)[nH]n1 (stereo not drawn),19.39%
15,CN1Cc2c(C(=O)Nc3cccnc3)ncn2-c2ccccc2S1(=O)=O.O=C(O)C(F)(F)F,-4.618%
16,Cc1c[nH]nc1C1CCCN(C(=O)c2c(C)noc2C)C1 (stereo not drawn),107%
17,COc1cccc(C(=O)NCC2CCN(C(=O)c3ccoc3)CC2)c1,-1.127%
18,Cc1nc(C)n(CC2CCCN(c3ncnc4sccc34)C2)n1 (stereo not drawn),4.886%
19,CC(c1cccnc1)N1CCN(CCc2ccccn2)CC1 (stereo not drawn),-1.072%
20,O=C(O)[C@]12CN(CC3CCC3)C[C@H]1CN(c1cnccn1)C2,5.69%
21,c1ccc2c(c1)CN(c1ncnc3c1CCNC3)CCO2,-28.26%
22,CCc1ccc(CN2CCN(CCOC)[C@@H]3CS(=O)(=O)C[C@@H]32)cc1,-8.66%
23,CCc1n[nH]c(C2CN(C(=O)c3cnc[nH]3)CCO2)n1 (stereo not drawn),-7.128%
